HT1080NT lethal: kills 2HG-producing HT-1080-NT fibrosarcoma cells | Potency, µM (top dose mostly 46.1 µM), for inactives: top-dose activity, negative = less viability, hits mostly cytotoxic | HT-1080-NT fibrosarcoma viability, CellTiter-Glo ATP luminescence, 48 h | actives 1.6% (n = 360,000) | AID 686970;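 further: NT is the 2HG producing partner of a matched IDH1 knockdown line; 0% = DMSO-treated cells and -100% = media-only wells without cells; nearly all actives have a fitted effect of over 55% in size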
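A 48-hour cytotoxicity screen used HT-1080-NT cells plated 2 hours before compound delivery. ATP-based CellTiter-Glo luminescence measured viability, normalized to DMSO and no-cell controls.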
HT1080 IDH1KD tx: kills HT-1080 cells with IDH1 knockdown; HT-1080 IDH1 knockdown viability, ATP luminescence, 48 h; Potency, µM (titrated, usually from 46.1 µM), without a hit: at the top dose activity, negative = toxicity, actives largely listed as cytotoxic; actives 2% (n = 360,000);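 further: 0% = DMSO wells and -100% = cell-free medium wells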
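IDH1KD HT-1080 cells, 750/well, RPMI + 5% FBS; compound pinned after 2 h settling; 48 h, 37 °C; CellTiter-Glo luminescence; % activity normalised to DMSO and no-cell wells; curves fitted, classed by r2 and efficacy.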
KB-3-1 cytotox: KB-3-1 parental cell cytotoxicity; KB-3-1 viability, CellTiter-Glo ATP luminescence, 72 h; Potency, µM (highest dose often 46.1 µM), most hits filed as cytotoxic; actives 1.4% (n = 400,000); AID 1347075; further: nearly all actives have a fitted effect of over 60% in size
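KB-3-1 cells, DMEM (no phenol red) + 10% FBS; compound by pin transfer, 72 h, 37 °C. Readout: CellTiter-Glo luminescence after 10 min. Data normalized, curve-fitted.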
KB-V1 cytotox: kills drug-selected multidrug resistant KB-V1 cells; KB-V1 MDR cells viability, CellTiter-Glo, 72 h; Potency, µM (series often up to 46.1 µM), hits mostly cytotoxic; actives 3.4% (n = 400,000); AID 1347076; further: nearly all actives have a fitted effect of over 60% in size
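Drug-selected KB-V1 cells, grown in DMEM lacking phenol red with 10% FBS, receive compound titrations; after three days at 37 degrees C, surviving cell ATP is quantified by CellTiter-Glo luminescence and responses normalized and curve-fitted.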
Active calls of the source: *; i = inactive; ? = inconclusive; / = not tested or not shown; [ ] = dose if it differs, or a comment. This is a sample that favours compounds with a hit; in the whole collection about 5.7% have one here. The call rests on the fitted dose curve; in most records, active means well fitted curve in the direction sought with a large enough effect; inconclusive means small, poorly fitted or top-dose-only effect, or another doubt; inactive means no such curve, though single readings can be large; an effect the other way counts as inactive or inconclusive. Unless noted, on the % scale 0 is the no-effect control and ±100 the full control effect; potency means the concentration at half of the fitted maximal effect.

SMILES	HT1080NT lethal	HT1080 IDH1KD tx	KB-3-1 cytotox	KB-V1 cytotox
CN1CCCC(CC2c3ccccc3Sc3ccccc32)C1 (stereo unspecified)	20.6µM*	18.4µM*	i	18.4µM*
CCOC(=O)N1CCN(c2c(NCc3ccc(Cl)cc3)c(=O)c2=O)CC1	?	5.8µM*	10.3µM*	i
Cc1ccc(NC(=O)c2c(C)nn(-c3ccccc3)c2-n2cccc2)c(Cl)c1	/	/	i	i
COc1cccc(NS(=O)(=O)c2ccc3c(c2)[C@H]2C=CC[C@H]2[C@@H](c2ccccc2Cl)N3)c1	/	/	?	i
COc1cccc(/C=N/NC(=O)c2ccc(N3CCCC3=O)cc2)c1	?	?	16.4µM*	?
COc1cc2c(cc1OC)CN(C(=O)CCOc1ccccc1C)CC2	?	?	?	16.4µM*
COn1c2c(c3c4no[n+]([O-])c4ccc31)CCCC2	-0.1%	-8.8%	i	i
NC(=O)C1CCN(c2nccc(-c3ccc4c(c3)OCCO4)n2)CC1	/	/	9.2µM*	?
COc1ccc(CN(C(=O)Cc2coc3ccc(C)cc23)C2CCS(=O)(=O)C2)cc1 (stereo unspecified)	/	/	i	?
CC(O)CNCCCOc1ccccc1OCc1ccccc1 (stereo unspecified)	-7.5%	-16.2%	i	?
Cc1cccc(C)c1N1CCN(C(c2ccnc3ccccc23)c2nnnn2-c2ccc3c(c2)OCCO3)CC1 (stereo unspecified)	?	?	20.6µM*	18.4µM*
O=C(Nc1ccccc1Sc1ccccc1)c1cnn2c1NC(=C1CC1)C=C2C(F)F	/	/	?	i
CCOCCCNC(=S)N1CCCN(c2nc3cc(C)ccc3cc2C#N)CC1	?	7.0%	i	i
O=C(CCCSc1nc2ccccc2[nH]1)NCc1ccccc1Cl	2.6%	-1.3%	i	16.4µM*
CCCCOC(=O)c1ccc(NC(=O)c2csnn2)cc1	/	/	i	i
CCOc1ccccc1N1CCN(C(=O)CSc2ccc3c(c2)OCCO3)CC1	-1.3%	11.7%	i	11.6µM*
CCc1cccc(C)c1NC(=O)CCCn1c(C)c2cnn(-c3ccccc3)c(=O)c2c1C	/	/	i	i
Cc1cc(C)cc(NC(=O)N2CCC(c3nc4ccccc4o3)CC2)c1	3.9%[9.24 µM]	7.9%	i	i
O=c1c2ccccc2c(-c2cccc(C(F)(F)F)c2)nn1-c1ccccc1	-1.5%	-17.2%	?	i
COc1ccccc1N1CCN(C(=O)c2oc3ccc(Br)cc3c2C)CC1	?	?	10.3µM*	13µM*
OC(Cc1ccc2ccccc2n1)c1ccccc1 (stereo unspecified)	/	/	?	i
NC(C(=O)O)C1ON=C(Cl)C1O (stereo unspecified)	20.6µM*	?	0.326µM*	1.64µM*
Cc1ccc(C(=O)c2cn(Cc3ccccc3)c3nc(C)ccc3c2=O)cc1	/	/	i	i
C=CCN(CC=C)C(=S)NC(=O)/C=C/c1ccc(OC)cc1	9.6%	12.0%	i	i
Nc1nc(CN2CCN(Cc3ccccc3)CC2)nc(Nc2ccccc2)n1	?	?	?	20.6µM*
SMILES	HT1080NT lethal	HT1080 IDH1KD tx	KB-3-1 cytotox	KB-V1 cytotox
Cc1ccc(C(=O)CSc2ncc3c(n2)-c2ccccc2N(Cc2ccc(Cl)cc2)S3(=O)=O)cc1	/	/	i	i
COc1ccc(-c2cc(CNc3nc(NCc4ccccc4OC)nc4ccsc34)on2)cc1	18.4µM*	14.6µM*	i	i
Clc1ccc(Nc2cc(-c3ccccc3)nc3ncnn23)cc1	17.3%	-1.1%	i	i
COc1ccc(CC(=O)Nc2c3c(nn2-c2cccc(Cl)c2)CS(=O)(=O)C3)cc1	-0.9%	?	i	16.4µM*
N#C/C(=C\c1ccc(Br)s1)C(=O)N1CCN(c2ccccc2)CC1	8.1%	13.7%	i	18.4µM*
CC(C)SC1=NC(C)(C)C=C(/C=C/c2ccc(Cl)cc2Cl)N1	?	?	?	i
S=C(NCCCc1cnc[nH]1)NCCCN(CCc1ccccc1)c1ccc(Br)cn1	/	/	?	i
COc1ccc(C2=NOC(C(=O)NCc3ccccc3)C2)cc1 (stereo unspecified)	2.51µM*	2.24µM*	7.31µM*	7.31µM*
Cc1ccc2c(c1)C/C(=C/c1ccc(N(C)C)cc1)C2=O	/	/	i	i
CCOC(=O)c1ccc(NC(=O)CSc2ccc3ccccc3n2)cc1	/	/	i	i
Cc1ccc(-n2c(Cc3cccn3C)nnc2SCC(=O)N2CCc3ccccc32)cc1	4.7%	5.4%	i	6.51µM*
Cc1cccc(N2CCN(C(c3ccccc3)c3nnnn3C(C)(C)C)CC2)c1C (stereo unspecified)	6.6%	1.8%	?	9.2µM*
O=C(O)CCCc1ccc2c(c1)CCc1ccccc1-2	3.7%	2.0%	2.91µM*	2.06µM*
COc1ccc2c(=O)c3c(=O)n(Cc4ccco4)c(-c4cc(OC)c(OC)c(OC)c4)nc3oc2c1	13.7%	9.3%	i	i
Cc1ccc(OCC(=O)NC2CCCC2)c(C)c1	-0.5%	-2.0%[9.24 µM]	?	?
O=C(Nc1ccc(Cl)cc1C(=O)NCC1CCCO1)c1ccc(Cl)cc1Cl (stereo unspecified)	1.6%	5.5%	i	10.3µM*
COC(=O)c1c[nH]n2c(=O)c(Cc3ccc(F)cc3Cl)c(C)nc12	?	?	i	16.4µM*
NC(=O)C1CCN(c2ncc(-c3cccc(N4CCCCC4)c3)s2)CC1	/	/	i	i
O=c1c2ccccc2sn1-c1ccccc1	?	16.4µM*	?	i
CCOc1ccc(/C=C2\CCC(C3CCCC3)C2=O)cc1 (stereo unspecified)	23.2%	8.5%	i	i
O=C(Cc1cccc2ccccc12)Nc1nc2ccccc2[nH]1	12.6µM*	12.6µM*	i	18.4µM*
Cc1nnc(Sc2nc3ccccc3o2)c2ccccc12	?	20.6µM*	?	i
CN(C)c1ccc(/C=C/c2ccnc3ccc(I)cc23)cc1	/	/	?	i
COc1ccccc1N1CCN(c2ccc3ccccc3n2)CC1	-15.1%	-12.9%	i	?
COc1ccc(CN2C(=O)[C@@H]3Cc4c([nH]c5ccccc45)C(C)(C)N3C2=O)cc1	/	/	18.4µM*	?
SMILES	HT1080NT lethal	HT1080 IDH1KD tx	KB-3-1 cytotox	KB-V1 cytotox
N#CCC(=O)Nc1ccc(C(=O)OC(C(=O)Nc2cc(C(F)(F)F)ccc2Cl)c2ccccc2)cc1 (stereo unspecified)	-4.3%	-27.8%	?	14.6µM*
Cc1cc(C)c2nc(N3CCCC(C(=O)NCc4cccc(Cl)c4)C3)sc2c1 (stereo unspecified)	/	/	i	i
COc1cc(OC)c(CN2CCc3c([nH]c4ccccc34)C2)cc1Br	16.4µM*	?	?	i
Cc1ccc(CNc2ncnc3cc(Cl)ccc23)cc1	?	23.1µM*	?	i
O=C(CCN1CCOCC1)c1ccc(Br)cc1	?	25.9µM*	i	i
CCOC(=O)CSc1nc(-c2ccc(Cl)cc2)cc(C(F)(F)F)c1C#N	/	/	i	?

Bioassay records deposited in PubChem BioAssay by National Center for Advancing Translational Sciences (NCATS).
